Our source for the inhibition values is PubChem BioAssay AID2149 (The Scripps Research Institute Molecular Screening Center, 2009).

Out of some 2,400 compounds screened, about 1,800 (75%) were called active.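 The calls were made as follows: active = inhibition above the primary screen limit, the mean inhibition of all tested compounds plus 3 SD (cut at about 25% in these data); inactive = the rest.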 The set was probably picked from earlier hits. Not all results are given here.

This test has as its system tRNA 2'-phosphotransferase TPT1 [Candida albicans SC5314]. The test can be described thus: tRNA 2'-phosphotransferase enzyme inhibition – biochemical, fluorescence polarization, triplicate, confirmation (AID 2149). The conditions noted are these: recombinant caTPT1, fluorescence polarization, RNase T1 coupled; at 5 µM; stronger effect = higher value. On the technique in general: Fluorescence polarisation rises when a labelled molecule tumbles more slowly, as on binding a larger partner.
The term inhibition denotes the change of the read-out against control, counted positive when it falls. For the compound `Cc1cccc(NC(=O)c2ccc(COc3ccccc3[N+](=O)[O-])o2)n1`, the inhibition was 7.02% (inactive). For `CCCOc1ccc(Cn2c(O)cc(=O)[nH]c2=O)cc1`, the inhibition was 22.1% (inactive).

For the compound `NNC(=O)c1oc2nc(-c3ccccc3)cc(-c3ccco3)c2c1N`, the inhibition was 31.5% (active). Turning to `COc1ccc(C2=NN(C(=O)c3ccccc3C(=O)O)C(c3ccccc3O)C2)cc1` (stereo not given), the inhibition was 26.3% (active). To `O=C(NNc1c2ccccc2nc2ccccc12)c1cc2ccccc2cc1O` belongs 38.5% (active); to `Cc1ccc(S(=O)(=O)N(C)c2nc3ccccc3n3c(C(C)C)nnc23)cc1`, -0.34% (inactive).

Regarding `Cc1sc2nc(COC(=O)C(NC(=O)c3ccc(Cl)cc3Cl)C(C)C)[nH]c(=O)c2c1C` (stereo not given), the inhibition is 55.1% (active). As to `CN1/C(=c2/s/c(=C3/C(=O)N(c4ccccc4)NC3=Nc3ccccc3)n(C)c2=O)C(C)(C)c2ccccc21`, the inhibition was 81% (active). In the case of `CCN(CC)c1ccc2cc(C(N)=O)/c(=N\NC(=O)c3ccncc3)oc2c1`, the inhibition is 139% (active).

In the case of `Cc1c(-c2ccccc2)cn2c1-c1ccc(C)n1CC2`, the inhibition was 32.8% (active). On to `Cn1c2ccccc2c2cc(/C=C(\NC(=O)c3ccccc3)C(=O)NCC(=O)O)ccc21`, for which the inhibition was 80.3% (active). To `CCOC(=O)c1c(CC(C)C)csc1/N=C/C1=C(O)CCCC1=O` belongs 11.9% (inactive); to `CCOc1ccc2nc(/N=C/c3nc(-c4ccccc4)oc3O)sc2c1`, 58.6% (active); to `NC(=O)c1c(Nc2nc3c(F)cccc3s2)sc2c1CCCC2`, 92.7% (active). As to `CCn1c(/C=C/c2ccc([N+](=O)[O-])o2)nc2ccccc2c1=O`, the inhibition is 36.7% (active). With `CCC(c1nnnn1Cc1ccco1)N(Cc1cc2cc(OC)ccc2[nH]c1=O)C1CCCCC1` (stereo not given), the inhibition is 13.7% (inactive).

Take `Fc1ccc2nc(Nc3nc4c(s3)CCCC4)sc2c1`: the inhibition was 28.4% (active). To `Cc1cccc(COc2ccccc2/C=N/Nc2ccc([N+](=O)[O-])cc2)c1` belongs 90.6% (active); to `C=CCC1=C/C(=C\c2c(N)n3nc(CC(=O)N4CCOCC4)sc3nc2=O)C=C(OC)C1=O`, 104% (active).

Turning to `O=C(Nc1ccc(S(=O)(=O)Nc2nccs2)cc1)c1cc(-c2ccncc2)nc2ccccc12`, the inhibition is 49.1% (active).

For `CN=c1scc(-c2cc(OC)ccc2OC)n1/N=C/c1c(C)[nH]c2ccccc12`, the inhibition was 22.2% (inactive). `CC1CCN(C(=O)c2ccc3c(c2)NC(=O)CN3)CC1`: the inhibition was 39.9% (active).

Consider `N#CC1=C(N)Oc2c(sc3ccccc23)C1c1ccco1` (stereo not given), for which the inhibition is 78.6% (active).

Turning to `O=C(/C=C/c1ccc(N2CCOCC2)cc1)c1ccccc1`, the inhibition is 84.6% (active). `C[n+]1ccc(/C=C/c2c[nH]c3ccccc23)cc1`: the inhibition was 56.5% (active). For the compound `Cc1ccc(CC2S/C(=C(/C#N)C(=O)N3CCOCC3)N(c3ccccc3)C2=O)cc1` (stereo not given), the inhibition is 9.14% (inactive). Turning to `Cc1nc2ccccc2nc(=O)c1NNc1ccc([N+](=O)[O-])cc1`, the inhibition was 35.8% (active). As for `Cc1cc(/C=C2/SC(=O)N(CC(=O)N3CCCC3)C2=O)ccc1N1CCOCC1`, the inhibition was 63.5% (active). On to `CC(=O)c1cc(NC(=O)c2ccccc2)c(=O)oc1/C=C/N(C)C`, for which the inhibition is 118% (active). For the compound `Cc1c(CC(=O)N2CCN(C(=O)C3COc4ccccc4O3)CC2)c(=O)oc2c(O)c(O)ccc12` (stereo not given), the inhibition was 7.54% (inactive). For `O=C1Nc2cc(C(=O)N3CCN(c4ccc(F)cc4)CC3)ccc2NC1CSCc1cccc(F)c1` (stereo not given), the inhibition is 112% (active). `CCN(CC)C(=O)CSC(Nc1cccc(F)c1)=C(C#N)C#N`: the inhibition was 46.5% (active). On to `CCN1/C(=C\c2ccc3ccccc3[n+]2CC)Sc2cc(C)ccc21`, for which the inhibition is 78.3% (active).

As for `COc1ccc(Cc2nc(-c3ccccn3)no2)cc1OC`, the inhibition is 8.13% (inactive). To `CC[n+]1cc(C)ccc1/C=C/c1ccc(N(C)C)cc1` belongs 42.1% (active); to `CC(C)(C)c1ccc(/C=C2\Oc3c(ccc(O)c3CN3CCN(CCO)CC3)C2=O)cc1`, 37.2% (active); to `CCCCCCc1cc2cc(-c3nnc(-c4ccccc4)o3)c(=O)oc2cc1O`, 117% (active). With `O=C1NC(=O)C2C1C(c1ccc([N+](=O)[O-])cc1)=NN2Cc1ccccc1` (stereo not given), the inhibition was 33.2% (active).

Turning to `Cc1ccc(C)c2[nH]c(=O)c(CCNC(=O)CC(C)C)cc12`, the inhibition was 3.97% (inactive). As to `O=C(CN1C(=O)c2ccccc2C1=O)NCc1ccc(C(=O)O)cc1`, the inhibition was 14.3% (inactive).
